Most compounds without a hit are left out; they make up all but 9.4% or so of the library.
IMPase cell inh = IMPase inhibition in cells; CHO-M1 cells, IP1 accumulation, HTRF TR-FRET ratio; inhibition (IP1 accumulation), % at 46.1 µM; 120,000 tested, under 10 active; active = well fitted curve in the direction sought with a large enough effect in the signal ratio, not every such curve was filed as active; inconclusive = small, poorly fitted or top-dose-only effect, or a change in a side signal; inactive = no such curve, though single readings can be large or run the other way; the % refers to the signal ratio;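 note: cells stimulated with carbachol in lithium chloride buffer; higher means more IMPase inhibition seen as more IP1 and lower FRET ratio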
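In this qHTS, compounds (final up to 46 uM) act on CHO-M1 cells that are then activated through the M1 receptor with carbachol, in pH 7.4 buffer containing 50 mM LiCl, for 30 min. IP1 accumulation is quantified by the IP-One immunoassay.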
ALDH1A1 block = ALDH1A1 (human) enzyme inhibition. P00352. Purified ALDH1A1, NADH fluorescence, propionaldehyde substrate. Potency, µM (titrated, usually from 75.3 µM), usual class: inhibitors. 220,000 tested, 7.3% active; active = well fitted inhibition curve with a large enough effect, not every such curve was filed as active; inconclusive = small, poorly fitted or top-dose-only effect, or another doubt; inactive = no such curve, though single readings can be large or run the other way
Target sequence (P00352 whole entry, looked up): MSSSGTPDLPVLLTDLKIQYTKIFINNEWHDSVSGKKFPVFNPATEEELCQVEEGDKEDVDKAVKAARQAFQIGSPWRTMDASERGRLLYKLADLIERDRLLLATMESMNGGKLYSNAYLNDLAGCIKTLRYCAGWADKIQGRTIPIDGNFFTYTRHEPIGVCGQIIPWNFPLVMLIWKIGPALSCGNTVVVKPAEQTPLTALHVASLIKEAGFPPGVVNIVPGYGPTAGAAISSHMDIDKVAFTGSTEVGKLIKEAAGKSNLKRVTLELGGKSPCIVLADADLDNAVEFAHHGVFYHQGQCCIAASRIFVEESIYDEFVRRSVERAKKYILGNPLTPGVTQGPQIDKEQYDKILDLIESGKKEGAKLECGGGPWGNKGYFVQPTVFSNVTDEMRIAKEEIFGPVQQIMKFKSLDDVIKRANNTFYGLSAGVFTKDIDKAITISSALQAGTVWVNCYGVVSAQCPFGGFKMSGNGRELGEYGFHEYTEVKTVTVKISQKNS
IMPase Li inh = cell-permeable IMPase inhibitors with lithium potentiation; 210,000 tested, 0.35% active; Potency, µM (highest dose often 59.4 µM), hits mostly inhibitors; CHO-M1 cells, IP1 TR-FRET (IP-One), carbachol + lithium;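 note: IP1 builds up when IMPase is blocked and the TR-FRET signal falls; nearly all actives have a fitted effect of over 50% in size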
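CHO cells stably expressing M1 receptor (2000/well, cultured 16–30 h) treated 30 min at 37C with compound plus low lithium. Cytosolic IP1 by TR-FRET (665/620 ratio and 620 channel) after 10 min lysis; AC50 by Hill fit.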
HTT ATP protect = Huntington cell model cytoprotection by ATP luminescence. PC12 HTT-Q103 induced, cytoprotection, ATP luminescence, 40 h. Potency, µM (highest dose often 56.4 µM), most hits filed as activators. 230,000 tested, 0.14% active; note: nearly all actives have a fitted effect of over 45% in size
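Huntington model: PC12 line, ecdysone-inducible HTTQ103 exon1–GFP, tebufenozide 100 nM. Test articles in a dose series. Endpoint luminescence from cellular ATP.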
HPGD block = HPGD (human) dehydrogenase inhibition; P15428; purified HPGD, NADH fluorescence kinetic, PGE2 substrate; Potency, µM, hits mostly inhibitors; 150,000 tested, 4.3% active; active = well fitted inhibition curve with a large enough effect, not every such curve was filed as active; inconclusive = small, poorly fitted or top-dose-only effect, or another doubt; inactive = no such curve, though single readings can be large or run the other way
Target sequence (P15428 whole entry, looked up): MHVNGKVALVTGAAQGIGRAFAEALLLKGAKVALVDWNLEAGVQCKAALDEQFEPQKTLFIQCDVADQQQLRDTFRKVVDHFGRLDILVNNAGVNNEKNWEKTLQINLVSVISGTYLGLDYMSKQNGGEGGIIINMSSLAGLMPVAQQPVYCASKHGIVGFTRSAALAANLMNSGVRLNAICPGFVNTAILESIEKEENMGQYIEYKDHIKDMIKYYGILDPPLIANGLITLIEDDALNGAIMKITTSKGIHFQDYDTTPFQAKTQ
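NADH formation kinetics: reaction with 30 uM PGE2 and 1 mM NAD+ (final), 20 nM enzyme, Tris-HCl pH 8 with Tween 20, after 15 min compound preincubation at room temperature. Fluorescence change, last versus first of five reads.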
HTT aggregate = mutant huntingtin aggregation inhibition; AID 1688; Potency, µM (highest dose often 46.1 µM), most hits filed as inhibitors; 220,000 tested, 1.1% active; PC12 HttQ103-GFP aggregates, Acumen cytometry, 40 h; note: nearly all actives have a fitted effect of over 60% in size
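Read-out: GFP aggregate count by laser scanning cytometer (488 nm excitation, 500-530 nm emission, 1–25 µm objects >6 SD above background). Cells: PC12, inducible HTTex1-Q103-GFP, 100 nM tebufenozide; compounds titrated.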
Numbers stand for hits; i = inactive; ? = inconclusive; nt = no result given; [ ] = remark or other dose. Unless noted, calls come from the whole dose curve; as a rule, active = well fitted curve in the direction sought with a large enough effect; inconclusive = small, poorly fitted or top-dose-only effect, or another doubt; inactive = no such curve, though single readings can be large; an effect the other way counts as inactive or inconclusive.

SMILES | IMPase cell inh | ALDH1A1 block | IMPase Li inh | HTT ATP protect | HPGD block | HTT aggregate
Cc1ccc(C)c(-c2ccc(C(=O)O)o2)c1 | nt | ? | i | ? | ? | nt
CCn1c2ccccc2c2cc(NC(=O)CSc3nnc(C4CC4)n3Cc3ccco3)ccc21 | i | 18µM | i | i[10 µM] | ? | i
O=[N+]([O-])c1ccc(O)c2cccnc12 | nt | i | i | i | nt | i
COc1ccc(NS(=O)(=O)c2ccc(SC)cc2)c(OC)c1 | i | 8.91µM | i | i | i | i
O=C(c1cc2c(s1)-c1ccccc1OC2)N1CCN(c2ccccn2)CC1 | ? | ? | 10µM | i | ? | i
COc1ccc(-n2c(=S)[nH]c3cc(C(=O)Nc4ccccc4OC)ccc3c2=O)cc1 | ? | 16µM | i | i[10 µM] | i | i
O=S(=O)(NC1CCCC1)c1ccc(S(=O)(=O)N2CCc3ccccc32)cc1 | i | 32µM | i | i[10 µM] | i | 11µM
N[C@H](Cc1ccc(O)c(O)c1)C(=O)O | nt | ? | i | i | i | ?
CCC(C)Cn1c(/C=C/c2ccccc2)nc2ccccc21 (configuration not stated) | i | nt | nt | nt | nt | nt
Cc1nc2c(C)cccc2cc1C(=O)N/N=C/c1ccc(N(C)C)cc1 | ? | 11.2µM | i | i | i | i
COc1ccc(C(=O)NCc2ccccc2)cc1Br | i | i | i | i[10 µM] | i | i
CCn1cc(C(=O)NCc2ccco2)c(=O)c2cc(S(=O)(=O)N3CCC(C)CC3)ccc21 | i | ? | i | i[0.074 µM] | i | ?
N#C/C(=C(\O)c1ccco1)c1ccccn1 | i | 25µM | i | i | i | i[9.22 µM]
COc1cccc([C@@H]2Oc3ccc(Br)cc3C[C@H]2OC(=O)N[C@H](C)C2CCCCC2)c1 | nt | i | i | i | i | nt
CC(=O)c1ccc(S(=O)(=O)Nc2cc3c(cc2C(C)=O)OCO3)cc1 | nt | i | i | nt | nt | i
COc1ccc(NC(=O)CN2CCN(CC(=O)Nc3ccccc3Cl)CC2)cc1 | i | 8.9µM | i | i | i | i
Cc1csc(NC(=O)c2cc3c(s2)-c2ccccc2OC3)n1 | i | ? | i | i | ? | i
Fc1cccc(Cl)c1/C=N\N=C1c2ccccc2-c2ccccc21 | nt | i[13.5 µM] | i | i[10 µM] | i | nt
S=C(Nc1ccccc1)N1CCN(C(=S)c2ccccc2)CC1 | nt | 13µM | i | i | nt | i
C[C@]1(c2ccccc2)O[C@@H]2C[C@@H]3[C@@H]4CCC5=CC(=O)C=C[C@@]5(C)[C@]4(F)[C@H](O)C[C@]3(C)[C@@]2(C(=O)CO)O1 | nt | i[13.5 µM] | i | i[10 µM] | i | nt
Cc1c(Cl)cccc1NC(=S)/C(=C(\[O-])c1ccc(Cl)s1)[n+]1ccccc1 | nt | i | i | i[10 µM] | ? | i
COc1ccc(COC(=O)N/N=C2/C[C@@H](O)[C@@H](O)[C@@H]3[C@@H]4C(=O)N(C[C@@H]5CCCO5)C(=O)[C@H]4CC[C@@H]23)cc1 | nt | i[13.5 µM] | nt | ? | nt | nt
CC1CCCN(CCCNC(=O)CCn2nc(-c3ccccc3)ccc2=O)C1 (configuration not stated) | i | 22µM | i | i | i | ?
CC(C)n1c(SCCCc2ccccc2)nc2c1c(=O)[nH]c(=O)n2C | i | ? | i | i | 20µM | i
C[C@H]1Cc2c(-c3ccccc3)nc3c(c2CO1)CN(S(=O)(=O)c1ccc2c(c1)OCCN2C)CC3 | nt | i[13.5 µM] | i | i[10 µM] | i | nt
SMILES | IMPase cell inh | ALDH1A1 block | IMPase Li inh | HTT ATP protect | HPGD block | HTT aggregate
COc1cccc2c1[C@H](CO)N1[C@H](C#N)[C@@H]3C[C@H](C(=O)O)[C@@H]([C@@H]1C2)N3C | nt | i[13.5 µM] | i | i[10 µM] | i | nt
CO/N=C(/C(=O)N[C@@H]1C(=O)N2C(C(=O)O)=C(CSC(=O)c3ccco3)CSC12)c1csc(N)n1 (some centres not stated) | nt | nt | nt | i | nt | i
CCOc1ccc(OCC)c(NC(=O)CN2CCN(c3cc(C)ccc3C)CC2)c1 | i | 3.5µM | i | i | i | i
O=C(COC(=O)c1ccc([N+](=O)[O-])o1)Nc1cccc(S(=O)(=O)N2CCCCC2)c1 | nt | 11.2µM | i | i | nt | i
COc1cc(OC)c(Nc2nc3ccccc3c3nncn23)cc1Cl | i | nt | nt | nt | nt | nt
CC(=O)S[C@@H]1CC2=CC(=O)CC[C@@]2(C)[C@H]2CC[C@]3(C)[C@H](CC[C@@]34CCC(=O)O4)[C@H]12 | i | nt | nt | i[1.9 µM] | nt | nt
O=C(Cn1cnc2c(nnn2Cc2ccc(Cl)cc2)c1=O)N1CCCc2ccccc21 | i | 22µM | i | i[10 µM] | i | i
CC(NC(=O)CSc1nc2c(c(C(F)(F)F)n1)CCc1ccccc1-2)c1ccccc1 (configuration not stated) | ? | i | i | i[10 µM] | i | i
CC(=O)CSc1nc(N)c(C#N)c(-c2cccs2)c1C#N | i | ? | i | i | i | 14.1µM
O=C(O)CCC(=O)NCC(=O)c1ccc(F)cc1 | nt | nt | nt | i[10 µM] | nt | i[9.22 µM]
Cc1cc(C)c(S(=O)(=O)Nc2cc(SCC(=O)O)c(O)c3ccccc23)cc1C | nt | ? | i | i[10 µM] | 1.1µM | i
CCN(CC)C(=S)SCC(=O)NC12CC3CC(CC(C3)C1)C2 | nt | 4.5µM | i | i[10 µM] | 14µM | ?
CNC(=O)c1ccc(OCc2ccccc2)c(OC)c1 | i | i | i | i | i | i
N#Cc1nc(COc2ccccc2)oc1N1CCCCC1 | i | 13µM | i | i | ? | ?
O=C(N/N=C/c1ccccc1)c1[nH]c2ccc(Br)cc2c1-c1ccccc1 | i | i | i | i[10 µM] | i | i
Cc1cccc(NC(=O)c2ccc(COc3ccc4ccccc4c3)o2)n1 | nt | i | i | i[10 µM] | nt | i[9.22 µM]
CCCCS/C(=C(/C#N)C(N)=O)c1cc2c([nH]1)CCCC2 | i | 14.1µM | i | i | ? | i
CCOC(=O)CN1C(=O)S/C(=C/c2ccc(OC)c([N+](=O)[O-])c2)C1=O | nt | 13µM | i | i[10 µM] | 16µM | i
Cc1ccc(S(=O)(=O)Oc2ccc(N=Nc3ccc(-c4ccc(N=Nc5c(O)ccc6cc(S(=O)(=O)O)cc(S(=O)(=O)O)c56)c(C)c4)cc3C)cc2)cc1 | nt | ? | i | i | i | nt
CC(C)[C@@H](CC(=O)N[C@@H]1CCCC[C@H]1C(=O)N[C@H](CC(=O)N[C@@H](CCC(=O)O)CC(=O)O)Cc1ccccc1)NC(=O)C[C@H](Cc1c[nH]c2ccccc12)NC(=O)[C@@H]1CNCC[C@H]1N | nt | i | i | i[1.9 µM] | i | nt
CNCc1ccccc1Sc1ccc(O)c(O)c1 | nt | 0.562µM | i | nt | 17.8µM | ?
CC1=CC(=O)C(C(C)C)=CC1=NC(=O)c1ccc(C)cc1 | nt | 17.8µM | i | i[10 µM] | nt | i
CC1(C)CC(=O)c2c(Cc3ccccc3)noc2C1 | nt | i | i | i | nt | i
O=C(O)c1cccc(SSc2cccc(C(=O)O)c2)c1 | nt | i[13.5 µM] | i | i[10 µM] | 4.5µM | nt
COc1ccc2c(c1)c1ncn(Cc3ccco3)c(=O)c1n2C | i | ? | i | i | ? | 10µM
Cc1cc2n(n1)SC(Nc1ccccc1)N2 (configuration not stated) | i | 25.1µM | i | i | i | i
